# Reference: PubChem BioAssay (NCI)
# About 83,000 compounds went through this panel and 20% of them were active in at least one assay; those are over-represented in the sample as a whole.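 Cells were grown in 96-well plates and exposed to the test compound at a single concentration for 48 hours; results are reported as percent growth, with values below 10 considered active.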 A number with no mark means an inactive call. The source made the active and inactive calls.
# What was measured:
# Test in all cases: NCI-60 one-dose screen, 48 h (100 = growth as untreated, 0 = no growth, -100 = all killed)
# Details in all cases: 10 µM unless noted
# NCI-H23 lung = test system: NCI-H23 lung
# NCI-H226 lung = test system: NCI-H226 lung
# NCI-H322M lung = test system: NCI-H322M lung
# HOP-62 NSCLC = test system: HOP-62 NSCLC
# NCI-H460 lung = test system: NCI-H460 lung
# NCI-H522 lung = test system: NCI-H522 lung
# A549/ATCC NSCLC = test system: A549/ATCC NSCLC
# 786-0 renal = test system: 786-0 renal
# COLO 205 colon = test system: COLO 205 colon
# DU-145 prostate = test system: DU-145 prostate
# K-562 leukemia = test system: K-562 leukemia
# MALME-3M melanoma = test system: MALME-3M melanoma
# MDA-MB-231 breast = test system: MDA-MB-231 breast
# RXF 393 renal = test system: RXF 393 renal
# SF-268 CNS = test system: SF-268 CNS
# SF-295 CNS = test system: SF-295 CNS
# SF-539 CNS = test system: SF-539 CNS
# UACC-257 melanoma = test system: UACC-257 melanoma
# M14 melanoma = test system: M14 melanoma
Structure (SMILES),growth (NCI-H23 lung),growth (NCI-H226 lung),growth (NCI-H322M lung) [%],growth (HOP-62 NSCLC),growth (NCI-H460 lung),growth (NCI-H522 lung),growth (A549/ATCC NSCLC),growth (786-0 renal),growth (COLO 205 colon),growth (DU-145 prostate),growth (K-562 leukemia),growth (MALME-3M melanoma),growth (MDA-MB-231 breast),growth (RXF 393 renal),growth (SF-268 CNS),growth (SF-295 CNS),growth (SF-539 CNS),growth (UACC-257 melanoma),growth (M14 melanoma)
COc1nc2c(cc1S(=O)(=O)c1ccccc1)CCc1c-2cnn1-c1ccc(Cl)cc1,89.5%,92.1%,101,86.5%,99.2%,81.1%,95.4%,79.5%,118%,110%,97.2%,96.8%,95.3%,96.2%,104%,88.3%,100%,106%,97.5%
CC(=O)N1CC(Nc2ccc(OC(F)(F)F)cc2)=CC1=O,56.8%,67.5%,43.3,30.2%,20.6%,29.3%,38.9%,53.6%,4.8% (active),27%,8.54% (active),55.7%,55%,39.6%,59.8%,14.7%,–,46.6%,4.04% (active)
Nc1c(C(=O)Nc2ccccc2Cl)sc2nc3c(cc12)CCCCCC3,72.4%,31%,49.2,27%,30.8%,58%,29%,-55.3% (active),33.8%,56.3%,23.3%,-13.3% (active),–,-34.6% (active),38.4%,36.6%,14.3%,58.4%,34.5%
COc1cc(C2CC(=O)Nc3c2c(C)nn3-c2nc3ccccc3[nH]2)cc(OC)c1OC (stereo unspecified),99.6%,99.1%,103,104%,100%,94%,97.7%,110%,116%,119%,99.7%,106%,91.6%,89.8%,112%,–,–,96.7%,92.3%
COc1cc(NC(N)=NCC(C)(C)COc2ccc(C(F)(F)F)cc2)cnc1C#N,64.9%,68.7%,53.1,68.5%,58%,57.6%,72.5%,61.4%,59.9%,81.6%,34.5%,57.6%,57%,41%,50.4%,82.9%,72%,69.1%,45.6%
Oc1ccccc1/C=N/Nc1ccc2ccccc2n1,45%,83%,31.2,57.3%,27.2%,-9.13% (active),44%,65.3%,31.2%,55.6%,17.8%,35.2%,57.3%,–,52%,33.5%,42.1%,62.8%,52.3%
COc1ccc(-c2cc(-c3ccc(N(C)C)cc3)nc(NC(=O)c3ccncc3)n2)cc1,91.8%,82.6%,87.8,103%,99.7%,90.7%,93.7%,97.1%,111%,102%,95%,119%,111%,87.3%,98.1%,105%,96.8%,108%,104%
O=[N+]([O-])c1cccc(C2CC(c3ccccc3)=Nc3ccccc3S2)c1 (stereo unspecified),87.9%,96.6%,99.6,98.5%,106%,76.7%,88.6%,97.1%,98.9%,89.6%,12.2%,89.3%,97.3%,–,91.4%,–,108%,99.6%,102%
COc1c2ccccc2c(OC)c2[nH]c(=O)ccc12,-11.3% (active),37.1%,22.2,-13.2% (active),-57.7% (active),71.3%,-34.2% (active),89.7%,38.2%,-95.1% (active),–,-63.2% (active),69.4%,91.3%,64.4%,-21.4% (active),–,40.8%,-46.1% (active)
CC#Cc1nc2ccccc2c(=O)[nH]1,80.6%,64.5%,104,58.3%,73%,52.6%,72.2%,42%,78.7%,84.7%,37.8%,65.5%,26.7%,–,53.7%,87.2%,35.6%,48.2%,51.9%
COc1cc(C2CC(=O)c3c(C)nn(-c4nc5ccccc5[nH]4)c3C2)cc(OC)c1OC (stereo unspecified),86%,65.9%,67.8,32.3%,73.7%,31.6%,59.5%,23.8%,126%,85%,71.7%,75.1%,29.5%,30.3%,7.82% (active),64.7%,–,98.7%,102%
CC1=N/C(=C\c2cccc(Br)c2)C(=O)O1,106%,106%,106,92.8%,106%,87.7%,89.3%,102%,106%,109%,–,98.8%,105%,112%,98.6%,108%,115%,80.6%,104%
CCCCCCNC(=O)Oc1ccc(/C(=C(\C)c2ccccc2)c2ccc(OCCN(CC)CC)cc2)cc1,69.6%,82.6%,90,83.2%,7.03% (active),47.8%,49.9%,44.7%,-4.77% (active),87.7%,2.08% (active),33%,68.9%,32.7%,55.8%,83.1%,50%,-1.51% (active),-40.1% (active)
CC#CC#Cc1cccc(=O)o1,40.4%,74.4%,50.3,110%,83.5%,59.2%,104%,83.5%,46.8%,100%,73.8%,78.9%,45%,47.3%,50.4%,96.1%,76.4%,72.6%,74.9%
CCN(CC)CCCC(C)Nc1ccnc2c(OC)cccc12 (stereo unspecified),106%,111%,141,108%,125%,104%,106%,113%,114%,120%,121%,142%,107%,135%,124%,109%,116%,113%,108%
COc1cc2c(c(OC)c1OC)-c1ccc(N=NC(N)=S)c(=O)cc1[C@@H](NC(C)=O)CC2,1.29% (active),41.8%,36.5,7.96% (active),3.1% (active),-59.8% (active),15%,9.81% (active),-73.6% (active),-40.1% (active),9.08% (active),61.2%,9.7% (active),-13.5% (active),9.15% (active),6.76% (active),1.01% (active),49.5%,-39.1% (active)
O=C(CN1CCN(c2cc3c(cc2F)c(=O)c(C(=O)O)cn3C2CC2)CC1)Nc1nc(-c2ccccc2)cs1,86.4%,77.3%,102,81.1%,73.3%,75.5%,65.2%,75.5%,93.3%,79.7%,64.5%,89.8%,95.5%,78.2%,83.9%,69.9%,–,65.2%,76%
Cc1ccc(S(=O)(=O)n2cc(-c3csc(-c4cn(C)c5ncccc45)n3)c3ccccc32)cc1,68.1%,77.6%,79.5,51.8%,30.3%,45.6%,41.5%,77.9%,43.6%,78.3%,26.7%,68.5%,42.6%,74.3%,74.1%,41.9%,–,70.8%,34.2%
CSc1ncnc2c1ncn2C1CCCO1 (stereo unspecified),96.1%,90.1%,90.9,99.7%,105%,121%,106%,104%,119%,127%,91.2%,93.6%,110%,131%,115%,104%,103%,124%,109%
Cc1ccc2c(NCCCN(C)C)c3c(C)nn(C)c3nc2c1,51.6%,41.7%,34.5,41.1%,8.82% (active),28.3%,13.7%,37.1%,13.4%,–,9.48% (active),52.7%,47.6%,–,33.2%,30.2%,36.5%,31.8%,42.5%
COc1cc(-c2c3c(nc4c2c(C)nn4-c2ccccc2)-c2ccccc2C(=O)C3=O)cc(OC)c1OC,76.6%,99.7%,104,107%,77.4%,84.4%,80.6%,97.8%,69.7%,92.2%,76.9%,72.4%,70.9%,83.3%,78.9%,107%,–,64.1%,90%
Nc1ccc(N2CCOCC2)cc1,86.1%,102%,91.2,90.8%,104%,94.1%,110%,92.2%,123%,118%,102%,86.5%,96.1%,108%,107%,–,–,107%,94.1%
CC/C=C\C[C@H](O)C/C=C1/C(=O)C=C[C@@H]1C/C=C\CCCC(N)=O,-38.3% (active),-39.7% (active),29.7,-15.6% (active),-9.93% (active),-19.3% (active),-23.5% (active),-24.2% (active),-27.8% (active),18.8%,-1.14% (active),-14.8% (active),20.4%,-81% (active),27.3%,-22.2% (active),–,-11.7% (active),1.88% (active)
O=c1c2cccc3c(Nc4c(F)cccc4F)ccc(c32)c2nc3ccccc3n12,85.8%,75.1%,86.8,85.6%,72.7%,83%,82.4%,100%,84.9%,104%,84.9%,93.8%,82.1%,116%,97.8%,–,100%,–,100%
CNC(=O)c1cc(Oc2ccc3nc(NC(=O)Nc4ccc(N5CCC(N(C)C)CC5)cc4)sc3c2)ccn1,88.1%,94.9%,88.9,93.5%,81.6%,117%,79.8%,–,80%,74.1%,2.09% (active),56.1%,85.6%,61.5%,84.7%,98.9%,73.4%,105%,94%
COc1ccc(/C=C/C(=O)c2ccc(NC(=O)c3cc4cc5ccccc5nc4s3)cc2)cc1OC,87%,86%,84.2,92.3%,99.9%,95.9%,105%,106%,99.5%,106%,80.6%,98.6%,91.6%,111%,98.9%,99.4%,99.7%,108%,98.9%
